AmpC inh detg = blocks E. coli AmpC beta-lactamase in detergent assay; P00811; AmpC hydrolysis of nitrocefin, absorbance 480 nm, 0.01% Triton; Potency, µM (highest dose often 114 µM), inactives show at the highest dose activity change, negative = inhibition, hits mostly inhibitors; 370,000 tested, 0.041% active; AID 485294;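 also: potency is read from the fitted curve at half-maximal effect; 0% = no-compound wells and -100% = no-enzyme wells; nearly all actives have a fitted effect of over 25% in size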
Target sequence (P00811 whole entry, looked up): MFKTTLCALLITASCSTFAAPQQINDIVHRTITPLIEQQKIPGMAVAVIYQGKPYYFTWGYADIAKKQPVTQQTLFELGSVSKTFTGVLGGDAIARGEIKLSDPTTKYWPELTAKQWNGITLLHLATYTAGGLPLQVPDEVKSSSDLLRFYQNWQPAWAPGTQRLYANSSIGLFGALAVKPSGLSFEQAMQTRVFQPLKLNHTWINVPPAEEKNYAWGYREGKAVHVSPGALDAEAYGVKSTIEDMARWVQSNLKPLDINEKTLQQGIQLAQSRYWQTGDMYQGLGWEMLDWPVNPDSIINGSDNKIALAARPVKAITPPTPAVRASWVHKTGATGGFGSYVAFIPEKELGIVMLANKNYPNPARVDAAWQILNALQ
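20 mM phosphate pH 7.0 + 0.01% (detergent screen) or 0.0001% Triton X-100; 5.3 nM AmpC reagent; cpd preinc 15 min RT; nitrocefin (800 uM stock) to start; A480 q20 s × 4 min; Activity was normalised to no-enzyme and no-compound control wells.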
NS1 inh = blocks influenza NS1 protein function | Potency, µM (highest dose often 46.1 µM), inactives show at the highest dose activity, positive = more growth | 270,000 tested, 0.4% active | AID 2326; calls by dose curve; also: potency is read from the fitted curve at half-maximal effect; actives are rising curves; nearly all actives have a fitted effect of over 50% in size
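In this qHTS, NS1 from influenza A is expressed in budding yeast, where it slows growth. Cells are switched from glucose to 2% galactose medium (pH 6.0, -URA), treated with compound, and growth recovery is read at OD600.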
CHX counter = counter-screen hit for Shiga toxin inhibitors, cycloheximide | cell reporter, cycloheximide protein synthesis inhibition counterscreen | max response, % | 300,000 tested, 12% active | AID 2314; in the data active = max response mostly above about 13%, no sharp cut-off; inactive = mostly below about 14%; also: read at 38.3 µM for the half of the compounds with a filed dose; 0% is about no effect
AmpC inh no detg = blocks E. coli AmpC beta-lactamase in detergent-free assay. 330,000 tested, 0.52% active. P00811. Potency, µM (top dose mostly 57.1 µM), for inactives: top-dose activity change, negative = inhibition, hits mostly inhibitors. AmpC nitrocefin hydrolysis, absorbance 480 nm, 0.0001% Triton;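 also: potency is read from the fitted curve at half-maximal effect; plate controls were no compound for no effect and no enzyme for full effect; nearly all actives have a fitted effect of over 20% in size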
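20 mM phosphate pH 7.0 + 0.01% (detergent screen) or 0.0001% Triton X-100; 5.3 nM AmpC reagent; cpd preinc 15 min RT; nitrocefin (800 uM stock) to start; A480 q20 s × 4 min; Activity was normalised to no-enzyme and no-compound control wells.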
Shiga toxin inh = blocks Shiga toxin action in Vero cells. 290,000 tested, 9.2% active. Vero cells, Shiga toxin protein synthesis inhibition reporter. inhibition, % at 38.7 µM. AID 2315; in the data active = inhibition mostly above about 28%, no sharp cut-off; inactive = mostly below about 43%; also: 0% is about no effect
The depositor's hits bear a star. Only a selection was taken, and hits are over-represented in it overall. Unless noted, calls follow the shape of the dose curve; as a rule, active = well fitted curve in the direction sought with a large enough effect; inconclusive = small, poorly fitted or top-dose-only effect, or another doubt; inactive = no such curve, though single readings can be large; an effect the other way counts as inactive or inconclusive.

`CN(Cc1ccccc1)S(=O)(=O)c1nnc(NC(=O)c2cccc(Cl)c2)s1` gave AmpC inh detg 22%.
`NNC(=O)c1ccc(Cn2cc(Br)cn2)o1` gave AmpC inh detg inconclusive, NS1 inh 0%, CHX counter 27*, AmpC inh no detg -18% and Shiga toxin inh 61*.
CCCCOc1ccc(C(=O)N/C(=C\c2ccc(OC)cc2)C(=O)OCc2ccco2)cc1 was read as AmpC inh detg -7%, NS1 inh 29%, CHX counter -2, AmpC inh no detg -16% and Shiga toxin inh 8.
Screening COC(=O)CCC(=O)N1CCCC(C(=O)c2cc(F)ccc2F)C1 (stereo not drawn) returned AmpC inh detg -1%, NS1 inh -3%, CHX counter 2, AmpC inh no detg -13% and Shiga toxin inh -8.
For COc1ccc(C2c3c(n(C)c4ccccc34)C(=O)N2CC(=O)Nc2ccc(Cl)cc2)cc1 (stereo not drawn) the results were AmpC inh detg 0%.
`COc1ccc(C(C)=O)cc1COC(=O)C1CCN(C(=O)c2ccc(Cl)cc2)CC1` gave AmpC inh no detg 126%.
COc1ccccc1C(=O)NCc1ccc(-c2nc3ccccc3s2)cc1 was read as AmpC inh detg 1%, NS1 inh 1%, CHX counter 41*, AmpC inh no detg -21% and Shiga toxin inh 58*.
Screening Fc1ccccc1Nc1nc2ccccc2n2nnnc12 returned AmpC inh detg -10%, NS1 inh -8%, CHX counter 41*, AmpC inh no detg -15% and Shiga toxin inh 53.
For Fc1ccc(-n2ncc3c(Nc4cccc(Cl)c4)ncnc32)cc1 the results were AmpC inh detg 7%.
Nc1ccc(S(=O)(=O)Nc2nccc(/C=C/c3cccc(Br)c3)n2)cc1 was read as AmpC inh detg -10%, NS1 inh 6%, CHX counter -2, AmpC inh no detg -20% and Shiga toxin inh -29.
Cc1cccc(OCCCOc2cccc3cccnc23)c1C was read as AmpC inh detg -11%, NS1 inh -120%, CHX counter 21*, AmpC inh no detg 45% and Shiga toxin inh 20.
`CCCCOc1ccc(-c2ncc(C(=O)O)c(C)n2)cc1` gave AmpC inh detg inconclusive, NS1 inh -41%, CHX counter 28*, AmpC inh no detg -16% and Shiga toxin inh 99*.
`O=C(CSc1nnc(-c2ccc(O)cc2)o1)N1CCOCC1` gave AmpC inh detg -1%, NS1 inh inconclusive, CHX counter 53*, AmpC inh no detg 1% and Shiga toxin inh 114.
For CCN(CC)S(=O)(=O)c1ccc(Nc2nc3ccccc3n3nnnc23)cc1 the results were AmpC inh detg 4%, NS1 inh inconclusive, CHX counter 32*, AmpC inh no detg -23% and Shiga toxin inh 109*.
C=CCn1c(C)cc(C(=O)Cn2nc(C(=O)O)c3ccccc3c2=O)c1C was read as AmpC inh detg -3%, NS1 inh -3%, CHX counter 32*, AmpC inh no detg -34% and Shiga toxin inh 56*.
For Fc1ccc(-n2c(-c3ccco3)nc3nc4ccccc4nc32)cc1 the results were AmpC inh detg -15%, NS1 inh 7%, CHX counter -5, AmpC inh no detg -34% and Shiga toxin inh -11.
`Oc1ccccc1CNc1ccc(OC(F)(F)F)cc1` gave AmpC inh detg -6%, NS1 inh -6%, CHX counter 35*, AmpC inh no detg -23% and Shiga toxin inh 55*.
O=C1OC(c2ccc(Cl)cc2)=C/C1=C/c1cccnc1 was read as AmpC inh detg -9%, NS1 inh 0%, CHX counter -4, AmpC inh no detg 42% and Shiga toxin inh 2.
For Cc1cc2c3c([nH]c2cc1S(=O)(=O)NCCCOC(C)C)CC(C)(C)CC3=O the results were AmpC inh detg inconclusive, NS1 inh 2%, CHX counter -1, AmpC inh no detg -23% and Shiga toxin inh -8.
CC(C)c1ccc(NC(=O)C2CCCN(S(=O)(=O)c3ccc4[nH]c(=O)oc4c3)C2)cc1 (stereo not drawn) was read as AmpC inh detg 16%.
Screening Cc1ccc(-n2cccc2/C=C2/NC(=O)N(CC(=O)Nc3cccc(C)c3)C2=O)cc1 returned AmpC inh detg inconclusive, NS1 inh inconclusive, CHX counter 1, AmpC inh no detg 32µM* and Shiga toxin inh -10.
`Cc1ccc(NC(=O)Cn2nnc(-c3nc(-c4ccncc4)no3)c2N)c(C)c1` gave AmpC inh detg -2%.
Screening COc1ccc(NC(=O)C2CCN(S(=O)(=O)c3cccc4cccnc34)CC2)cc1 returned AmpC inh detg 3%, NS1 inh -13%, CHX counter -4, AmpC inh no detg 56µM* and Shiga toxin inh 2.

High-throughput results: PubChem, National Center for Advancing Translational Sciences (NCATS)
